HT1080 IDH1KD tx: qHTS for induction of synthetic lethality in tumor cells producing 2HG: qHTS for the HT-1080-IDH1KD cell line; 360,000 compounds, 2% hits; Potency, µM (titrated, usually from 46.1 µM), usual class: cytotoxic; HT-1080 IDH1 knockdown viability, ATP luminescence, 48 h
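Cytotoxicity counter-line: IDH1KD HT-1080, 48 h, CellTiter-Glo. Curves classed by r2, magnitude and activity.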
DT40 TDP1 CPT: qHTS for Inhibitors of human tyrosyl-DNA phosphodiesterase 1 (TDP1): qHTS in cells in presence of CPT. chicken DT40 Tdp1-/-;hTDP1 cells + 20 nM CPT, ATP luminescence, 48 h. Potency, µM (doses to about 46.2 µM), usual class: inhibitors. 420,000 compounds, 12% hits. AID 686979, 2013; also: nearly all actives have a fitted effect of over 55% in size
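Chicken DT40 Tdp1-/- cells stably complemented with human TDP1 were seeded at 400 cells/well in medium containing 20 nM camptothecin, exposed to pin-transferred compounds, and grown at 37 °C for at least 48 hr. Viability was read as ATP luminescence.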
ELG1 repair inh: qHTS screen for small molecules that inhibit ELG1-dependent DNA repair in human embryonic kidney (HEK293T) cells expressing luciferase-tagged ELG1; AID 504467, 2011; Potency, µM (highest dose often 46.1 µM), usual class: inhibitors; 330,000 compounds, 2.3% hits; HEK293T ELG1-luciferase reporter, luminescence, 16 h; DNA damage induced by 5-fluorouridine; also: nearly all actives have a fitted effect of over 55% in size
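Overnight (16 hr) co-exposure of 2,000 cells/well to 5-fluorouridine and compound at 37 °C preceded detection. Luciferase was quantified via ONE-Glo luminescence; loss of signal denotes inhibition.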
IL-1B inflam inh: qHTS for Inhibitors of Inflammasome Signaling: IL-1-beta AlphaLISA Primary Screen. THP-1 LPS/ATP IL-1B secretion, AlphaLISA, 16 h; active compounds read low. activity change, % at 57.5 µM. 360,000 compounds, 4.7% hits. AID 743279, 2014; in the data active = activity change below about -50%; inconclusive = mostly about -30% to -49%
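Secreted IL-1B measured by AlphaLISA bead assay after 16 h compound exposure of THP-1 cells; compounds (final up to 57.5 uM) added 1 h before LPS (250 ng/mL) and ATP (1.25 mM) stimulation; lower signal means less secretion.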
TDP1 cell noCPT: qHTS for Inhibitors of human tyrosyl-DNA phosphodiesterase 1 (TDP1): qHTS in cells in absence of CPT; DT40 Tdp1-/- hTDP1 cells, no CPT, ATP luminescence, 48 h; Potency, µM (top dose mostly 46.2 µM), usual class: inhibitors; 420,000 compounds, 15% hits; AID 686978, 2013; also: nearly all actives have a fitted effect of over 55% in size
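Stably hTDP1-transfected Tdp1-null chicken DT40 cells were treated with library compounds minus camptothecin and grown for at least 48 hr at 37 °C, after which cellular ATP was quantified by luminescence.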
HT1080-NT tox: qHTS for induction of synthetic lethality in tumor cells producing 2HG: qHTS for the HT-1080-NT fibrosarcoma cell line; HT-1080-NT fibrosarcoma viability, CellTiter-Glo ATP luminescence, 48 h; Potency, µM (top dose mostly 46.1 µM), actives largely listed as cytotoxic; 360,000 compounds, 1.6% hits; AID 686970, 2013;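 also: NT is the 2HG producing partner of a matched IDH1 knockdown line; nearly all actives have a fitted effect of over 55% in size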
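A 48-hour cytotoxicity screen used HT-1080-NT cells plated 2 hours before compound delivery. ATP-based CellTiter-Glo luminescence measured viability, normalized to DMSO and no-cell controls.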
A number is an active result; – = inactive; ? = inconclusive; · = no result given; [ ] = dose if it differs, or a comment. Only some compounds are listed: those with a hit (about 19% of all), similar ones and a draw of the others. Unless noted, calls follow the shape of the dose curve; as a rule, active = well fitted curve in the direction sought with a large enough effect; inconclusive = small, poorly fitted or top-dose-only effect, or another doubt; inactive = no such curve, though single readings can be large; an effect the other way counts as inactive or inconclusive.

SMILES	HT1080 IDH1KD tx	DT40 TDP1 CPT	ELG1 repair inh	IL-1B inflam inh	TDP1 cell noCPT	HT1080-NT tox
O=C1C(=O)c2ccccc2C(O)=C1CCCCl	?	5.8µM	18µM	-67	4.1µM	16µM
COc1ccc(-n2nc3ccc(N)cc3n2)cc1	–	16.4µM	·	–	?	–
CC(C)c1nc2sc3ccccc3c(=O)c2c(=O)n1Cc1ccccc1	–	16.4µM	?	–	14.6µM	–
O=C(Cc1ccc(S(=O)(=O)N2CCOCC2)s1)N1CCN(S(=O)(=O)c2cccc([N+](=O)[O-])c2)CC1	–	–	–	–	–	–
COc1ccc(CNC(=O)CCS(=O)(=O)c2ccc3c(c2)CC(C)N3C(=O)C2CC2)cc1 (stereo not given)	?	15µM	?	–	3.7µM	–
CC(=O)Nc1ccc(NC(=O)C(C)OC(=O)C2CCN(S(=O)(=O)c3ccc4c(c3)OCCO4)CC2)cc1 (stereo not given)	–	–	–	–	–	–
CCC(=O)Nc1nc2ccc(S(C)(=O)=O)cc2s1	–	–	–	–	–	–
Cc1cccc(NC(=O)Nc2ccc3c(c2)N(C)C(=O)CS3)n1	–	?	–	-56	?	–
COc1ccc(C(=O)Nc2nc(-c3cccs3)cs2)cc1	–	?	·	-72	?	–
CCOc1ccc(C(O)(c2ccccc2OC)C(CN2CCCC2)c2ccccc2)cc1 (stereo not given)	–	12µM	–	?	8.2µM	–
Cc1ccc(NC2=C(NCCO)C(=O)c3ccccc3C2=O)cc1	?	13µM	–	–	?	?
COC(=O)c1ccccc1NC(=O)Cn1c(=O)n(Cc2ccc(C(=O)NCc3ccc4c(c3)OCO4)cc2)c(=O)c2ccccc21	·	–	·	·	–	·
Cc1c(C)n(Cc2ccccc2)c2ccc(C(=O)NCCc3ccccc3Cl)cc12	·	21µM	·	·	?	·
CN(C)C1=NC[C@H](Cc2ccccc2)N1CCc1cccc(F)c1	–	?	–	–	?	–
CCOC(=O)c1c2n(c3c(NCc4ccccc4)ncnc13)CCCC2	–	?	?	–	21µM	–
COc1ccc(NC(=O)C(C)(C)Oc2ccc(Cl)cc2)cn1	–	–	–	–	–	–
Cc1n[nH]c(=O)n(N=Cc2c[nH]c3ccccc23)c1=O	–	–	·	–	–	–
O=C(Nc1ccc2c(c1)OCCO2)C1c2ccccc2OCC(=O)N1CCc1c[nH]c2ccccc12 (stereo not given)	–	–	·	–	–	–
Cc1nnc(C)c2c(C)n(C(C)c3ccccc3)c(C)c12 (stereo not given)	?	16.4µM	–	–	11.6µM	–
CCC(C(=O)NCc1cccnc1)n1nc(C)n2c(cc3occc32)c1=O (stereo not given)	–	–	–	–	–	–
CS(=O)(=O)c1nc(-c2ccccc2)cc(C(F)(F)F)n1	12µM	1µM	?	-96	1.2µM	21µM
CN(C)CC(C)(C)CNC(=O)c1cnn(-c2ncc3c(n2)-c2ccccc2CC3)c1-c1ccco1	·	–	·	·	?	·
COC(=O)CC1C(C)(C)C(OC(C)=O)[C@@]2(O)C=C3C4CC(=O)OC(c5ccoc5)[C@]4(C)CCC3[C@@]1(C)C2=O (stereo not given in full)	·	–	·	·	–	·
COC(=O)N1C(=O)[C@](c2ccsc2)(C(C)C)N1C(=O)OC	–	15µM	?	-99	?	–
CC(C)CCn1c(=O)c2sccc2n2c(CCCC(=O)NCCc3ccccc3)nnc12	·	15µM	·	·	15µM	·
Cc1cccc(C)c1NC(=O)CN1C(=O)c2cccc3cccc1c23	·	?	·	·	–	·
